Screening results as filed in PubChem.
ERG Ets-DNA blk = blocks human ERG Ets domain binding to DNA; AID 624246; Potency, µM (titrated, usually from 76.9 µM), without a hit: at the top dose FP activity, negative = inhibition, actives largely listed as inhibitors; P11308; fluorescence polarization, His-ERG Ets domain / labelled DNA; hit rate 0.028% among 370,000; active = well fitted inhibition curve with a large enough effect in the polarisation, with a control signal flat; inconclusive = small, poorly fitted or top-dose-only effect, or effect the other way, or a change in a side signal; inactive = no such curve, though single readings can be large or run the other way; the % refers to the polarisation;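 also: polarization taken with two DNA probes labelled with fluorescein and Texas red; % of control where 0% means no effect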
Target sequence (P11308 whole entry, looked up, the tested form may be a part): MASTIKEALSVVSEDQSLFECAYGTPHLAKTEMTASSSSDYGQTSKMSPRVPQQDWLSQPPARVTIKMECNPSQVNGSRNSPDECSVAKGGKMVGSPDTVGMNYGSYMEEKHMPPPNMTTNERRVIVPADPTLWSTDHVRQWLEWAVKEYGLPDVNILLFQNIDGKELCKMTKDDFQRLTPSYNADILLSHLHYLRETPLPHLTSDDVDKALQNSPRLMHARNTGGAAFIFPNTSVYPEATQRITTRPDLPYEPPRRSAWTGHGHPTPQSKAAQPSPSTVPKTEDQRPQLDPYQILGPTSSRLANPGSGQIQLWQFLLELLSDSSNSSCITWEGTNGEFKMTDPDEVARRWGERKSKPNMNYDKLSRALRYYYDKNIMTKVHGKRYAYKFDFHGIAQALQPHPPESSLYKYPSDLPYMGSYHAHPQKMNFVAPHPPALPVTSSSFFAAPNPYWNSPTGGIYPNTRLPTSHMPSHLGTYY
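His-tagged ERG Ets domain (1 uM in the protein solution; 300mM KCl, 50mM Tris-HCl, 1mM EDTA, 1mM DTT, pH 7.5) received compound, then a probe mix of 5 nM fluorescein-DNA and 100nM Texas-615-DNA. Fluorescence polarization was read for both dyes.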
Abeta yeast res = restores growth of yeast expressing A-beta42 peptide; yeast expressing A-beta42, growth rescue, OD600, 48 h; response scale: 0% DMSO, 100% iron-clioquinol control; Potency, µM (highest dose often 46.1 µM), hits mostly activators; hit rate 0.063% among 410,000; also: nearly all actives have a fitted effect of over 55% in size
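Growth rescue measured by 600 nm absorbance after 48 h yeast culture at 30 C with compound. Values normalized between DMSO and an equimolar ferric chloride plus clioquinol control.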
FUS suppressor = suppressors of FUS proteinopathy in yeast | Potency, µM (titrated, usually from 76.6 µM), actives largely listed as activators | hit rate 0.24% among 390,000 | AID 1347120 | S. cerevisiae FUS-expressing, growth rescue, OD600, 24 h;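 also: plate controls were DMSO vehicle for no effect and reference control for full effect; nearly all actives have a fitted effect of over 55% in size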
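Restored growth of FUS-toxic S. cerevisiae, read as 600 nm absorbance after 24 h at 30C in galactose medium (starting OD 0.005). Controls CP55940 and DMSO.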
Mito fusion yeast = mitochondrial division inhibition or fusion activation; S. cerevisiae fusion-defective mutant growth rescue, CellTiterGlo 48 h; hit rate 0.23% among 320,000; Potency, µM (highest dose often 46.1 µM), without a hit: at the top dose growth rescue (activation), most hits filed as activators; also: % of control where 0% means no effect; nearly all actives have a fitted effect of over 45% in size
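Compounds are tested for their ability to restore growth of mitochondrial fusion-defective yeast strains at non-permissive 37C in YPEG medium over 48 hours. Viability is quantified by luciferase luminescence.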
aSyn yeast inh = inhibitors of alpha-synuclein toxicity in yeast; Yeast expressing alpha-synuclein, growth rescue, BacTiter-Glo, 24 h; Potency, µM (titrated, usually from 46.1 µM), for the others: top-dose growth rescue (activation), most hits filed as activators; hit rate 0.14% among 370,000; AID 652106; also: % of control where 0% means no effect; nearly all actives have a fitted effect of over 65% in size
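Rescue of yeast growth: cells expressing toxic alpha-synuclein, induced in galactose at OD600 0.02, incubated with compound 24 h at 30 C. ATP luminescence quantified growth; inhibitors of toxicity appear as activators.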
TDP43 rescue = inhibitors of TDP-43 toxicity in yeast; TDP-43 expressing yeast growth rescue, BacTiter-Glo, 24 h; Potency, µM (doses to about 46.1 µM), without a hit: top-dose growth rescue (activation), usual class: activators; hit rate 1.8% among 410,000; AID 652104; also: % of control where 0% means no effect; nearly all actives have a fitted effect of over 50% in size
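Yeast expressing TDP-43 (pregrown in raffinose, seeded at OD600=0.02 in galactose medium) exposed to compounds 24 hr at 30 deg C. Growth read by BacTiter-Glo luminescence; rescue of toxicity appears as increased signal.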
Numbers without * were called inactive; i = inactive; ? = inconclusive; / = not tested or not shown; [ ] = another dose, or the depositor's remark. This is a sample that favours compounds with a hit; in the whole collection about 2.2% have one here. Unless noted, calls follow the shape of the dose curve; as a rule, active = well fitted curve in the direction sought with a large enough effect; inconclusive = small, poorly fitted or top-dose-only effect, or another doubt; inactive = no such curve, though single readings can be large; an effect the other way counts as inactive or inconclusive. Potency is read from the fitted curve at half-maximal effect.

SMILES	ERG Ets-DNA blk	Abeta yeast res	FUS suppressor	Mito fusion yeast	aSyn yeast inh	TDP43 rescue
Cc1cccn2c(=O)c(/C=C(\C#N)C(N)=O)c(N3CCN(c4cccc(Cl)c4)CC3)nc12	6%	i	?	?	-4%	25µM*
CN(Cc1ccccc1)S(=O)(=O)c1cc(Br)cc2c1N(C(=O)C1CC1)CC2	2%	i	i	/	/	4%
O=[N+]([O-])c1ccccc1S(=O)(=O)N1CCN(c2nc(-c3cccs3)nc3ccccc23)CC1	/	/	/	/	-4%	/
COC1=C(Nc2ccc(OC)cc2)C(=O)c2ccccc2C1=O	-6%	i	i	5%	-16%	18µM*
COc1cccc(CNc2nc3cc(-c4ccc(OC)cc4C)sc3c(=O)n2C)c1	/	i	i	/	17%	20µM*
COc1ccc(OC)c(S(=O)(=O)N2CCCC(c3noc(-c4ccc(C)cc4)n3)C2)c1 (configuration not stated)	/	/	i	/	/	/
Cc1ccc(Cl)cc1C1=CC(=O)C[C@H](c2ccc(F)cc2)C1	-5%	i	i	?	3%	?
COC(=O)c1cccc2c1-c1ccccc1/C2=N/O	-14%	i	i	20%	-20%	13µM*
CCSC(=O)N1c2ccc(OC)cc2C=CC1C#N (configuration not stated)	-1%	i	/	/	4%	22µM*
COc1ccccc1CC(=O)NCCN1C(=O)C2C3C=CC(C3)C2C1=O (configuration not stated)	/	/	i	/	/	/
CCN(Cc1ccccc1)C(=O)CSc1ncn[nH]1	2%	i	i	-3%	-1%	-6%
CC(C)COC(=O)N1CCCCC1c1cc(C(=O)NCc2ccccc2)no1 (configuration not stated)	/	i	i	/	7%	19%
Brc1cccc(/C=N/Nc2nc(N3CCCCC3)nc(N3CCCCC3)n2)c1	/	/	/	-2%	/	/
COc1ccc(/C(N)=N/OC(=O)c2cccc([N+](=O)[O-])c2C)cc1	0%	i	i	0%	-3%	7.1µM*
CC(=O)c1cccc(NC(=O)c2ccc3nc(C(C)C)oc3c2)c1	5%	i	i	/	/	0%
COc1ccc(CC(=O)NCCc2sc(-c3cccc(F)c3)nc2C)cc1	10%	i	i	/	/	11µM*
CC(C)Cc1csc(=S)[nH]1	10%	?	i	/	10%	0%
COc1cccc(-n2c(=O)c3c(C)c(C)sc3n(CC(=O)NCCc3ccc(OC)c(OC)c3)c2=O)c1	1%	i	i	/	/	6%
CCNc1nc(N)c(C(=O)c2ccc(Cl)s2)s1	-13%	i	i	1%	9%	13µM*
Cc1cc(N)n2ncc(-c3ccc(Cl)cc3)c2n1	10%	i	i	20%	-12%	8.9µM*
N/C(=N\OC(=O)c1cccc(Br)c1)c1ccccc1	-23%	i	i	-3%	-22%	13µM*
COc1cc(-c2nc(C(=O)NCC3CCCO3)cc3c2[nH]c2ccccc23)cc(OC)c1OC (configuration not stated)	-3%	i	?	0%	?	28µM*
CCC(C)S(=O)(=O)c1oc(-c2cccs2)nc1S(=O)(=O)c1ccccc1 (configuration not stated)	1%	i	i	/	/	11µM*
O=C(COC(=O)c1ccccc1Br)NCCc1ccc(F)cc1	-7%	i	/	3%	19%	20µM*
Cc1ccccc1-c1noc(-c2ccccc2OCC(=O)Nc2ccccc2[N+](=O)[O-])n1	-5%	i	i	/	/	6%
CC(C)(C)c1csc(NC(=O)c2ccc(Cl)s2)n1	1%	i	i	17%	-35%	?
